Results from PubChem BioAssay (NCATS).
Records with an inconclusive call do not appear. The source made the active and inactive calls. The call rests on the fitted dose curve; in most records, active means well fitted curve in the direction sought with a large enough effect; inconclusive means small, poorly fitted or top-dose-only effect, or another doubt; inactive means no such curve, though single readings can be large; an effect the other way counts as inactive or inconclusive.

Tests used:
CRL-7250 = normal cell line; assay: Cytotoxic Profiling of Annotated Libraries Using Quantitative High-Throughput Screening (AID 1296008); settings: Five cell lines viability, CellTiter-Glo ATP luminescence, 48-72 h; max response: hits give low values; further: nearly all actives have a fitted effect of over 60% in size; on max response: on the % scale 0 is the no-effect control and ±100 the full control effect
Outline: (§1)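 Compounds were pin-transferred onto cells and incubated 48 or 72 hr at 37 degree Celsius, 95% humidity. CellTiter-Glo was added, plates sat 10 min at room temperature, then ATP-coupled luminescence was imaged as the viability read-out.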

HEK293 = assay: as above; settings: Five cell lines viability, CellTiter-Glo ATP luminescence, 48-72 h; max response: hits give low values
Outline: as §1

HaCat [1] = assay: as above; settings: Five cell lines viability, CellTiter-Glo ATP luminescence, 48-72 h; max response: hits give low values
Outline: as §1

KB-3-1 = assay: as above; settings: Five cell lines viability, CellTiter-Glo ATP luminescence, 48-72 h; max response: hits give low values
Outline: as §1

NIH3T3 = assay: as above; settings: Five cell lines viability, CellTiter-Glo ATP luminescence, 48-72 h; max response: hits give low values
Outline: as §1

HACAT [2] = assay: qHTS assay to identify novel small-molecules to repurpose for Merkel cell carcinoma treatment (AID 1296009); settings: MCC and control cell lines, CellTiter-Glo viability, 72 h; at 44.8 µM (top of the series) unless noted; further: nearly all actives have a fitted effect of over 60% in size
Outline: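 Viability readout: ATP luminescence (CellTiter-Glo) after 72 hr drug exposure at 37 degree celsius. Dose-response format was 8 points for NPC and 11 points for MIPE; data normalized to in-plate controls.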

C33A = assay: Primary qHTS to identify gynecologic anti-cancer compounds using libraries of approved drugs and bioactive compounds (AID 1345084); settings: Gynecologic cancer cell panel viability, ATPlite luminescence, 48 h; series mostly up to 57.5 µM; further: on the % scale 0 is the no-effect control and ±100 the full control effect; nearly all actives have a fitted effect of over 55% in size
Outline: (§2)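 ATP-based viability (ATPlite), 1,000 cells/well, 16 h pre-incubation, 48 h compound at 37 C, 5% CO2, 15 min RT before read.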

CASKI = assay: as above; settings: Gynecologic cancer cell panel viability, ATPlite luminescence, 48 h; series mostly up to 57.5 µM
Outline: as §2

Es-2 = assay: as above; settings: Gynecologic cancer cell panel viability, ATPlite luminescence, 48 h; series mostly up to 57.5 µM
Outline: as §2

HeLa = assay: as above; settings: Gynecologic cancer cell panel viability, ATPlite luminescence, 48 h; series mostly up to 57.5 µM
Outline: as §2

Hek293T = assay: as above; settings: Gynecologic cancer cell panel viability, ATPlite luminescence, 48 h, control line for the selectivity index; series mostly up to 57.5 µM
Outline: as §2

JEG-3 = assay: as above; settings: Gynecologic cancer cell panel viability, ATPlite luminescence, 48 h; series mostly up to 57.5 µM
Outline: as §2

CAOV3 = assay: as above; settings: Gynecologic cancer cell panel viability, ATPlite luminescence, 48 h; series mostly up to 57.5 µM
Outline: as §2

Cc1cc(Cn2cnc3c2CC(C(=O)O)N(C(=O)C(c2ccccc2)c2ccccc2)C3)ccc1N(C)C (centres undefined)
inactive: outcome (CRL-7250) | max response (HEK293) -1.68% | outcome (HaCat [1]) | max response (KB-3-1) 5.82% | max response (NIH3T3) 1.33% | outcome (HACAT [2]) | Potency (C33A) | outcome (CASKI) | Potency (Es-2) | Potency (HeLa) | Potency (Hek293T) | Potency (JEG-3)

Cc1c(F)cc(C(=O)NC2CC2)cc1-c1ccc(C(=O)NCC(C)(C)C)cn1
inactive: outcome (CRL-7250) | max response (HEK293) -4.94% | outcome (HaCat [1]) | max response (KB-3-1) 4.19% | max response (NIH3T3) -1.86% | outcome (HACAT [2]) | Potency (C33A) | Potency (CAOV3) | outcome (CASKI) | Potency (Es-2) | Potency (HeLa) | Potency (Hek293T) | Potency (JEG-3)

COc1ccc2c(c1)C=C1Cn3c-2c(C2CCCCC2)c2ccc(cc23)C(=O)NS(=O)(=O)N(C)CCOCCN(C)C1=O
inactive: max response (CRL-7250) -49.9% | max response (HEK293) -78% | outcome (HaCat [1]) | max response (KB-3-1) -5.47% | max response (NIH3T3) -17.2% | outcome (HACAT [2]) | Potency (C33A) | Potency (CAOV3) | outcome (CASKI) | Potency (HeLa) | Potency (Hek293T) | Potency (JEG-3)

CC[C@@H]1C(=O)O[C@]23C=C[C@@H]4C(C(=O)OC)=CO[C@H](O[C@@H]12)[C@@H]43
inactive: max response (CRL-7250) -23.4% | max response (HEK293) -18.1% | outcome (HaCat [1]) | max response (KB-3-1) -9.89% | max response (NIH3T3) 1.97% | outcome (HACAT [2]) | Potency (C33A) | Potency (CAOV3) | Potency (Es-2) | Potency (Hek293T)

C/C=C(\C)C(=O)OC1C2(O)CC3=C4CC(=O)OC(c5ccoc5)C4(C)CCC3C(C)(C2=O)C(C(OC(C)=O)C(=O)OC)C1(C)C (centres undefined)
inactive: outcome (CRL-7250) | max response (HEK293) -2.36% | outcome (HaCat [1]) | max response (KB-3-1) -3.65% | max response (NIH3T3) 1.4% | outcome (HACAT [2]) inactive [at 17.4 µM] | Potency (C33A) | Potency (CAOV3) | Potency (Es-2) | Potency (HeLa) | Potency (Hek293T) | Potency (JEG-3)

O=C(/C=C/c1ccc(O)cc1)OC[C@H]1O[C@@H](O/C(=C\c2ccccc2)C(=O)O)[C@H](O)[C@@H](O)[C@@H]1O
inactive: outcome (CRL-7250) | max response (HEK293) -7.06% | outcome (HaCat [1]) | outcome (KB-3-1) | max response (NIH3T3) 4.52% | outcome (HACAT [2]) inactive [at 17.4 µM] | Potency (C33A) | Potency (CAOV3) | outcome (CASKI) | Potency (Es-2) | Potency (HeLa) | Potency (Hek293T) | Potency (JEG-3)

C/C(=C\CO)CC/C=C(\C)C(=O)O[C@@H]1O[C@H](CO)[C@@H](O)[C@H](O)[C@H]1O
inactive: max response (CRL-7250) -4.11% | max response (HEK293) 1.04% | outcome (HaCat [1]) | outcome (KB-3-1) | max response (NIH3T3) 1.84% | outcome (HACAT [2]) | Potency (C33A) | Potency (CAOV3) | outcome (CASKI) | Potency (Es-2) | Potency (HeLa) | Potency (Hek293T) | Potency (JEG-3)

CCC(C)/C=C(C)/C=C/C1=CC2=C(Cl)C(=O)C(C)(OC(C)=O)C(=O)C2=CN1C(CCCN=C(N)N)C(=O)O (centres undefined)
inactive: max response (CRL-7250) -3.35% | max response (HEK293) 3% | outcome (HaCat [1]) | max response (KB-3-1) 7.97% | max response (NIH3T3) -0.868% | outcome (HACAT [2]) inactive [at 17.4 µM] | Potency (C33A) | Potency (CAOV3) | outcome (CASKI) | Potency (Es-2) | Potency (HeLa) | Potency (JEG-3)

C[C@@H]1O[C@@H](O[C@H]2[C@H](O)[C@@H](O)[C@H](OC(=O)[C@]34CCC(C)(C)C[C@H]3C3=CCC5[C@@]6(C)CC[C@H](O[C@@H]7O[C@H](C(=O)O)[C@@H](O)[C@H](O)[C@H]7O)C(C)(C)C6CC[C@@]5(C)[C@]3(C)CC4)O[C@@H]2CO)[C@H](O)[C@H](O)[C@H]1O (some centres undefined)
inactive: outcome (CRL-7250) | max response (HEK293) -4.26% | outcome (HaCat [1]) | max response (KB-3-1) -0.526% | max response (NIH3T3) -1.98% | outcome (HACAT [2]) inactive [at 9.27 µM] | activity change, negative = cytotoxicity (C33A) -8.12% [at 11.6 µM] | activity change, negative = cytotoxicity (CAOV3) -25.2% [at 11.6 µM] | activity change, negative = cytotoxicity (CASKI) 5.01% [at 11.6 µM] | activity change, negative = cytotoxicity (Es-2) -1.51% [at 11.6 µM] | activity change, negative = cytotoxicity (HeLa) -21.7% [at 11.6 µM] | activity change, negative = cytotoxicity (Hek293T) 10.3% [at 11.6 µM] | activity change, negative = cytotoxicity (JEG-3) -2.05% [at 11.6 µM]

C[C@H]1[C@H](C)CC[C@]2(C(=O)O)CC[C@]3(C(=O)O)C(=CCC4[C@@]5(C)CC[C@H](O[C@@H]6O[C@@H](C)[C@H](O)[C@@H](O)[C@H]6O)C(C)(C)C5CC[C@]43C)[C@H]12 (some centres undefined)
inactive: outcome (CRL-7250) | max response (HEK293) -0.583% | outcome (HaCat [1]) | max response (KB-3-1) -0.753% | max response (NIH3T3) 4.82% | outcome (HACAT [2]) inactive [at 17.4 µM] | Potency (C33A) | Potency (CAOV3) | Potency (Es-2) | Potency (HeLa) | Potency (Hek293T) | Potency (JEG-3)

O=C(O)c1cccc(CN2C(=O)/C(=C(\c3ccccc3)c3ccc(Cl)cc3)c3ccccc32)c1
inactive: max response (CRL-7250) 3.11% | max response (HEK293) -10.4% | outcome (HaCat [1]) | max response (KB-3-1) 5.03% | max response (NIH3T3) -3.22% | outcome (HACAT [2]) | Potency (C33A) | outcome (CASKI) | Potency (Es-2) | Potency (HeLa) | Potency (Hek293T) | Potency (JEG-3)
